Pf Dd2 inh: inhibitors of Plasmodium falciparum Dd2 growth | P. falciparum Dd2 growth, SYBR Green, 72 h | Potency, µM (highest dose often 28.9 µM), for the others: top-dose activity, negative = inhibition, actives largely listed as inhibitors | 120,000 compounds, 4.3% hits | AID 1347417; active = well fitted inhibition curve with a large enough effect;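 also: plate controls were DMSO vehicle for no effect and reference drug for full effect; nearly all actives have a fitted effect of over 65% in size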
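Infected erythrocytes (Dd2, 0.3% parasitemia, 2.5% hematocrit final) are added to compound in RPMI-1640/Albumax II medium, grown 72 h at 37C in low oxygen, then lysed with saponin/Triton-X containing SYBR Green and read by fluorescence.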
* = called active by the depositor; i = inactive; [ ] = remark or other dose. The entries come from a sample that favours hits as a whole. Potency is read from the fitted curve at half-maximal effect.

SMILES	Pf Dd2 inh
CCC(Oc1ccccc1)C(=O)Nc1cccc(OCc2cc(=O)n3cccc(C)c3n2)c1 (centres undefined)	i
CCCN1CCN(CCCNC(=O)Cn2c(-c3cccs3)cc3cc(Cl)ccc32)CC1	8.91µM*
CC(C)c1ccc(C(=O)N2CCC(Cc3nc(-c4ccc(F)cc4)no3)CC2)cc1	-17.7%
O=C(O)CC1C(=O)NCCN1C1CCCC1 (centres undefined)	-3.3%
Cc1cccc(NC(=O)N2CCC3(CC2)CC(N2CCOCC2)CCO3)c1 (centres undefined)	i
COc1ccc(CNCCC(c2ccc(C)cc2)c2ccco2)cc1 (centres undefined)	12.6µM*
Cn1cnc(S(=O)(=O)N2CCC(Cc3ccc(C(N)=O)cc3)CC2)c1	1.3%
CCc1ccc(-n2c(=O)c3c4c(sc3n(CC(=O)c3ccc(Cl)cc3)c2=O)CCC4)cc1	-19.5%
COc1ccc(CNC(=O)C(=O)NCC(c2ccco2)S(=O)(=O)c2ccc(C)cc2)cc1 (centres undefined)	i
COc1ccc(C2Cn3nnc(-c4nc(-c5ccc(C)cc5)no4)c3CO2)cc1 (centres undefined)	i
CCCn1c(C)cnc1CC1CCCN(C(=O)CCOC)C1 (centres undefined)	-12.5%
COc1ccc(OCC(=O)NC2CCN(c3cc(-c4ccccc4)[nH]n3)CC2)cc1	i
CCc1c(C)cc(C(=O)N[C@@H]2[C@@H](Cc3ccccc3)[C@H]3OCC[C@@H]23)c(=O)n1C	-16.3%
CCN(C(=O)C1CCC(=O)N(CCc2ccc(Cl)cc2)C1)C(C)C (centres undefined)	1.6%
O=C(c1ccncc1)N1CC[C@H](c2nnc(-c3ccccc3)o2)C1	2.3%[44.1 µM]
CC(=O)N1Cc2ccccc2CC2(CCCN(Cc3ccc(O)cc3)C2)C1 (centres undefined)	-19.9%
COC(=O)c1scc(-c2ccc(C)cc2)c1S(=O)(=O)Nc1ccc(NC(C)=O)cc1	i
COc1ccc2c(c1)CN(C1COC1)CC[C@H]1COC(=O)N21	42.5%[44.1 µM]
COc1ccc(NC(=O)CN2C(=O)NC3(CCC(C)CC3)C2=O)cc1 (centres undefined)	17.9%
COc1ccc(C2Cn3cnc(-c4nc(-c5ccc(OC(C)C)cc5)no4)c3CO2)cc1 (centres undefined)	11.2µM*
Cn1c(=O)c(C(=O)NC2CCOC3(CCOCC3)C2)nc2ccccc21 (centres undefined)	-3.9%
COC(=O)CNC(=O)C1CCN(C(=O)C2CN(c3ccc(OC)cc3)C(=O)N2)C1 (centres undefined)	-17.1%
Cc1ccc(CN2CCC3(CCNCC3)C2)c(Cl)c1Cl	12.6µM*
COc1ccccc1NC(=O)c1c(NCc2sccc2C)sc2c1CCCCC2	11.2µM*
Cn1cnc(S(=O)(=O)N2CCC(Cc3nncn3CC3CC3)CC2)c1	0.5%
SMILES	Pf Dd2 inh
CCN1C(=O)CCC2(C(=O)NCc3c(C)n[nH]c3C)CCCC=C12 (centres undefined)	9.0%
COC(=O)[C@@H]1Cc2ncn(Cc3ccccc3)c2CN1S(=O)(=O)c1cccs1	i
Cc1oc2c(c1C(=O)N1CCCC1)CN(Cc1cccc(F)c1)CC2	-21.3%
Cc1cc(C)cc(Oc2nc3c(C)cccn3c(=O)c2/C=C(\C#N)c2nc3ccccc3s2)c1	0.891µM*
COc1ncccc1CNC[C@H]1O[C@@H]2C[C@@H](CC(=O)N3CCC(F)(F)C3)O[C@@H]2[C@@H]1O	33.4%[44.1 µM]
O=C(NCCc1ccccc1)c1ccc(CSc2nc3ccncc3n2Cc2cccc(F)c2)cc1	4.47µM*
CCCCN(CC)CCCNC(=O)c1cn(CC)c2ccc(S(=O)(=O)N3CCc4ccccc4C3)cc2c1=O	10µM*
CCNC(=O)N1CCC(CCOC)(NC(=O)c2cccs2)CC1	i
CCn1nc(-c2ccc3c(c2)OCCO3)nc1N(C)C	-22.6%
COc1ccc(OC)c(S(=O)(=O)N2CCC(OC3CCN(C)CC3)CC2)c1	i
CCCCNC(=O)CC(c1cccc(OC)c1)c1c[nH]c2ccccc12 (centres undefined)	i
COc1ccc(C(=O)N2CCC3(CC2)C(=NC2CCCCC2)NC(=O)N3c2cc(F)cc(F)c2)cc1	-24.1%
O=C(N1CCOCC1)N1CCn2c(nnc2-c2cncc(Br)c2)C1	-8.3%
Cc1nc(C2CC(O)C2)cc(N2CCC(OCc3cccnc3)CC2)n1 (centres undefined)	-24.1%
CCNC(=O)NC[C@@H]1C=C(C)[C@H](CC(=O)NCc2ccccn2)C[C@H]1C(C)C	-1.7%[44.1 µM]
CCC(=O)N1CCc2cc(Br)cc(S(=O)(=O)N3CCCC(C(=O)Nc4cccc(C)c4C)C3)c21 (centres undefined)	5.01µM*
COc1ccccc1-c1nnc2n1C(C(=O)N1CCN(c3ncccn3)CC1)CC2 (centres undefined)	12.6%
CC(C)Oc1cccc(-c2nnc(CCC(=O)NCC3CCCCC3)c(=O)[nH]2)c1	-6.3%
O=C1CCC2(CCN(C(=O)c3ccccc3)CC2)CN1CC1CCCO1 (centres undefined)	-7.1%
COc1ccccc1-c1ncc[nH]1	65.3%[76.6 µM]
CNC(=O)[C@H]1C[C@H](Oc2ccccc2)CN1C(=O)CCc1c[nH]c2ccccc12	-26.6%
O=C(NC1CCCc2c1[nH]c1ccc(F)cc21)c1cccs1 (centres undefined)	i
COCCC(=O)N1CCC2(CC1)C(=O)N(C)c1ccccc12	50.1%
COc1ccc(-c2nc(C)nc3c2CCN(Cc2cccn2C)CC3)cc1	i
COCCn1cnc2ccc(OCC3CC3)nc2c1=O	i
SMILES	Pf Dd2 inh
Cc1nn(C)c(C)c1CN(Cc1ccnc2ccccc12)C1CC1	-6.6%
COC1C(=O)N(c2cccc(F)c2)C12CCN(C(=O)CC1CCN(C(C)=O)CC1)CC2 (centres undefined)	-6.6%
O=C(NCc1ccco1)Nc1cccc(-c2ccc(N3CCCC3)nn2)c1	11.2µM*
CCn1nc(C)c(CNC(=O)c2ccc(N3CC4CC(C3)[C@H]3CCCC(=O)N3C4)nc2)c1C (some centres undefined)	-2.2%
COc1ccc(OC)c(NCc2cccn2-c2nnc(N3CCC(C)CC3)s2)c1	-11.4%
COc1ccccc1Cc1nccc(C2(c3ccccc3Cl)CCNCC2)n1	8.91µM*
COCC(=O)N[C@H]1CC[C@]2(C)CC[C@@H]3[C@H](OC(=O)[C@H]3C)[C@H]2[C@@H]1C	-6.7%[44.1 µM]
O=C(NC1CCN(c2cc(-c3ccc(Cl)cc3)[nH]n2)CC1)c1ccncc1	i
O=C(Cc1ccccc1)Nc1sc2c(c1C(=O)Nc1ccccc1Cl)CCC2	i
CC(C)C1=NOC2(CCN(C(=O)c3ccccc3F)CC2)C1	-5.3%[44.1 µM]
O=C(c1ccc2c(c1)N(Cc1ccc(Cl)cc1)C(=O)c1ccccc1S2(=O)=O)N1CCC(Cc2ccccc2)CC1	-5.9%
Cc1cccn2c(=O)c(/C=C(\C#N)c3nc4ccccc4s3)c(Oc3ccc(F)cc3)nc12	3.16µM*
O=C(CCc1nc(C2CCCN2C(=O)C2CC2)no1)NCCC1=CCCCC1 (centres undefined)	i
CCOc1ccccc1C(=O)N[C@@H]1CN(Cc2cccnc2)C[C@H]1CN(C)C	-36.8%
CCN1c2cc(C(=O)Nc3ccc(C)cc3)ccc2C(=O)N2CCCCC21 (centres undefined)	i
Cc1ccc2c(c1)C(C)(c1ccccc1)CC(C)(C)N2C(=O)c1ccc(F)cc1 (centres undefined)	5.62µM*

Screens: PubChem BioAssay, National Center for Advancing Translational Sciences (NCATS)
